Reference: PubChem BioAssay AID738 (SRMLSC, 2007)
The campaign covered roughly 98,000 compounds. About 4,900 (5%) were called active. For the sample, actives were picked, then their nearest neighbours and some compounds at random. Unmarked numbers belong to inactive results. Cut-off read from the data, not from the text of the source: active = inhibition above about 30%; inactive = the rest.

Experiment: growth inhibition of yeast control strain, primary screen, counter-screen for post-Golgi transport modulator project (AID 738)
Details: efflux-deficient yeast background strain, growth absorbance A615, 16 h; at 10 µM; active compounds read high

Compound	inhibition
Cc1ccc(NC(=O)N2CCC(O)(c3cccnc3)CC2)cc1	-0.9%
O=C(CCS(=O)(=O)c1cccc2nsnc12)N1CCN(c2ccccc2F)CC1	30.8% (active)
C=CCOC(=O)C1=C(C)NC(C)=C(C(=O)OCC=C)C1c1cccs1	39.5% (active)
Cc1n[nH]c(=S)n1/N=C/c1ccc(Br)o1	49.4% (active)
Cc1noc(C)c1CSCC(=O)Nc1nc2ccc(Oc3ccccc3)cc2s1	56.3% (active)
CCOC(=O)N1CCN(C(=O)c2cc3c(-c4ccc(Cl)cc4)nn(C)c3s2)CC1	22.3%
O=C1c2ccccc2C2=Nc3ccccc3SC(c3ccccc3F)C12 (stereo unspecified)	95.4% (active)
O=c1c2ccccc2c(-c2ccc(F)cc2)nn1-c1ccc(C(F)(F)F)cc1	23.4%
COc1cc(C(=O)N2CCN(C/C=C/c3ccccc3)CC2)cc(OC)c1C	8.75%
COc1ccccc1CNC(=O)c1ccc(SC)cc1OC	17.5%
CCOC(=O)/C(C#N)=C/c1ccc(OCC(=O)Nc2ccccc2)c(OC)c1	2.95%
CC(=O)N1CCN(C(=O)Nc2cccc(C(F)(F)F)c2)CC1	-1.91%
CC(=O)N/C(=C/c1ccc(Cl)cc1)C(=O)NCCc1c[nH]c2ccccc12	17.4%
O=C(CCc1ccccc1)NCc1cccnc1	6.95%
CCOC(=O)/C(=C\c1ccc([N+](=O)[O-])cc1)C(=O)c1cc(C(C)=O)c(Nc2ccccc2)s1	92% (active)
CCOc1ccc(NC(=O)CCS(=O)(=O)c2cccc3nsnc23)cc1	32.5% (active)
CC(=O)Nc1ccc(N2C(=O)C3C4CC(=O)C(c5ccccc54)C3C2=O)cc1 (stereo unspecified)	-8.39%
CC1CCCC(C)N1CCCNC(=O)c1cc2c(=O)n(C)c3ccccc3c2n1C (stereo unspecified)	1.45%
CCOc1ccccc1NC(=O)Nc1cc(OC)ccc1OC	14.3%
CCOC(=O)C(=O)Nc1nc(-c2ccccc2)c(CC)s1	-2.8%
CCCCSc1[nH]c(=O)c(C(=O)OCC)cc1C#N	-5.6%
Brc1ccc(C2=CC(c3ccco3)n3ncnc3N2)cc1 (stereo unspecified)	19.2%
Cc1cccc(N2CCN(C(=O)CN(C)S(=O)(=O)c3ccc4c(c3)CCC(=O)N4)CC2)c1C	6.36%
O=C(COc1ccccc1F)NC1CC1	-0.64%

Compound	inhibition
COc1ccc(OCC(=O)NN2Cc3ccccc3C2=N)cc1	30.9% (active)
Cc1ccccc1-c1nc(CS(=O)(=O)CC(=O)N2CCc3ccccc3C2)c(C)o1	30.9% (active)
O=C1Cc2ccccc2Sc2ccc(Cl)cc21	7.76%
c1ccc(-c2cn3c(n2)CCc2ccc4cccnc4c2-3)cc1	42.3% (active)
Nc1nc(Br)c2ccccc2c1-c1ccc(F)cc1	11.8%
Cc1c(NC(=O)c2cc(-c3ccc(Cl)s3)nc3ccccc23)c(=O)n(-c2ccccc2)n1C	44.6% (active)
O=C(CSc1nc(-c2ccco2)cc(C(F)(F)F)n1)NCc1cccs1	8.94%
COc1ccccc1-c1cc(C(=O)N2CCCCC2)no1	13.9%
CS(=O)(=O)N(CC(=O)N1CCN(Cc2ccc3c(c2)OCO3)CC1)c1ccc2c(c1)OCO2	2.83%
Cc1ccc(C(=O)OC2=CC(=O)CC(C)(C)C2)cc1	-1.57%
c1cnc(Nc2nc(-c3ccc4ccccc4c3)cs2)nc1	2.57%
COc1cccc2c1OCC(C(=O)NCc1ccc(Cl)cc1Cl)=C2	9.54%
Cc1ccc(-c2noc(CC(c3ccccc3)c3ccccc3)n2)cc1	3.45%
CCOC(=O)N1CCN(C(=O)c2ccc(S(=O)(=O)c3ccc(C)cc3)c(NC(C)=O)c2)CC1	7.81%
O=C(N/N=C\c1ccc(-c2ccc(Cl)c(Cl)c2)o1)C(=O)N1CCCC1	-8.31%
Cn1c(=O)n(C)c2cc(S(=O)(=O)N3CCCc4ccccc43)ccc21	-3.51%
O=C(Nc1ccc(Br)c2cccnc12)c1ccc(Cn2cc([N+](=O)[O-])cn2)o1	30.3% (active)
O=C(N/N=C/c1ccc(O)c(O)c1)C1c2ccccc2Oc2ccccc21	2.52%
O=C1COc2ccc(NC(=O)N3CCN(c4ccc(F)cc4)CC3)cc2N1	-5.66%
COc1ccc(C(=O)Nc2cc(C)ccc2NC(=O)COc2ccccc2)cc1	-12.5%
Cc1cc2ccccc2n1CCNC(=O)COc1ccc2ccccc2c1	44.7% (active)
CN(CC#CCC(c1ccccc1)c1ccccc1)C(C)(C)C	15.3%
Cc1ccccc1-n1c(C)cc(/C=N/NC(=O)c2ccc(CN3CCOCC3)cc2)c1C	7.99%
COC(=O)c1ccc(Sc2ccc(F)cc2)c(N)c1	7.42%

Compound	inhibition
O=[N+]([O-])c1cccc(-c2nnc3c4ccccc4c4ccccc4n23)c1	6.93%
O=C(COC(=O)c1n[nH]c2ccccc12)NCc1ccccc1	4.29%
CCCCN(CC)C(=O)CN(C)S(=O)(=O)c1cccc2nsnc12	7.72%
O=c1onc(-c2cccs2)n1Cc1ccccc1	2.85%
O=[N+]([O-])c1ccccc1NCc1ccc(Cl)cc1	9.17%
O=C(CSc1nc2ccccc2o1)N1c2ccccc2Sc2ccc(Cl)cc21	17%
COc1cccc(/C=N/NC(=O)c2cccc([N+](=O)[O-])c2)c1OS(=O)(=O)c1ccc(C)cc1	6.93%
CC(=O)N1CCN(c2cccc(C)c2C)CC1	3.94%
CNS(=O)(=O)c1cnccc1N1CCN(c2cccc(C)c2)CC1	1.59%
C=CCNC(=S)NNc1ncnc2sc3c(c12)CC(C)(C)OC3	0%
FC(F)(F)c1cc(-c2ccco2)nc(N2CCOCC2)n1	16.9%
COc1ccccc1Oc1ccc(S(=O)(=O)Nc2cccnc2)cc1	0.59%
CC(c1ccco1)N(C(=O)COc1ccccc1[N+](=O)[O-])c1ccccn1 (stereo unspecified)	14.2%
c1ccc(-n2nnnc2NC2CCCCCC2)cc1	2.73%
COc1cc(CNCc2cccs2)cc(Br)c1OC	-5.39%
Cc1cc(C)c2cc(CN(Cc3nnnn3Cc3ccc(F)cc3)C3CCCC3)c(=O)[nH]c2c1	41.1% (active)
COc1ccccc1NC(=O)COc1ccc(C(=O)OCC(=O)N(C(C)C)C(C)C)cc1OC	13.2%
COc1ccc(NC(=O)Nc2ccc3nsnc3c2)cc1	-5.25%
CCOC1CS(=O)(=O)CC1OCC (stereo unspecified)	8.62%
Cn1nc(-c2ccc(Cl)cc2)c2cc(C(=O)NCc3ccco3)sc21	34.4% (active)
Cc1nn(C)c(Oc2ccccc2)c1CCNS(=O)(=O)c1ccc(F)cc1	-2.45%
O=C(O)CSCNC(=O)CC12CC3CC(CC(C3)C1)C2	0.28%
O=C(Cc1ccc(F)cc1)NC1CCCC1	20.8%
Cc1cc(C(=O)Nc2ccccc2N2CCOCC2)c2ccccc2n1	6.17%

Compound	inhibition
CCC(=O)NC(=Nc1nc2ccccc2s1)NC(=O)CC	35.9% (active)
CCOC(=O)C(=CNc1cccc(C)n1)C(=O)OCC	-2.27%
CCC(C)Sc1nnc(-c2c[nH]c3ccccc23)n1CCOC (stereo unspecified)	0.59%
CSCc1cc(N2CCOCC2)nc(SCc2ccc(Cl)cc2Cl)n1	7.94%
COc1ccc2c(c1)CCc1c(C(=O)N3CCCC3)noc1-2	-1.03%
COc1ccc2c(c1)OC(O)(C(F)(F)C(F)F)CC2=O (stereo unspecified)	34.1% (active)
O=c1oc2c(CN3CCCCC3)c(O)ccc2c2c1CCCCC2	-5.61%
N#C/C(=C1/CCCN1)c1ccccn1	3.25%
C#CCSc1nnc(-c2sc3ccccc3c2Cl)o1	0.45%
CC12c3ccccc3C(c3ccccc31)C1C(=O)N(Cc3cccnc3)C(=O)C12 (stereo unspecified)	4.53%
CCC(=O)c1c[nH]c(C(=O)NCC2CCCO2)c1 (stereo unspecified)	-1.27%
CC(C)CC(=O)N/C(N)=N/c1nc2ccccc2s1	13.9%
COc1ccc(C(F)(F)F)cc1N/C=C\c1nnnn1-c1ccc(C)cc1	0.15%
COc1ccc(COC(=O)c2n[nH]c3ccccc23)cc1F	37.5% (active)
CSc1nc2ccc(S(=O)(=O)N3CCc4ccccc43)cc2s1	52% (active)
COC(=O)c1c(CCl)noc1C(=O)NC(C)C	-6.4%
Cc1cc(OCCOc2cccc3cccnc23)c(C)cc1Cl	7.3%
Cc1cc(Nc2ccccc2)nc(N)n1	4.89%
COc1ccc(CNC(=O)C2CCC(CNc3c(N4CCOCC4)c(=O)c3=O)CC2)cc1 (stereo unspecified)	3.7%
CCOC(=O)c1ccc(NC(=O)CSc2nnc(COc3ccccc3OC)n2C)cc1	12.5%
CC(C)C(c1nnnn1C1CCCC1)N1CCN(c2ccccc2F)CC1 (stereo unspecified)	42.7% (active)
CC(=O)Oc1ccc2c(C)c(CC(C)O)c(=O)oc2c1 (stereo unspecified)	9.1%
CCOc1cc(-c2cc(-c3ccc(OC)cc3)nc(N)c2C#N)ccc1O	-2.55%
CCCCNCc1ccc(SC)cc1	3.73%
